Screens (PubChem)
Sa RN4220 lethal – S. aureus RN4220 growth inhibition | OD600, 16 h | actives 0.33% (n = 330,000) | inhibition, % (concentration not given with the values); in the data active = inhibition above about 85%;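 also: plate controls were untreated cells for no effect and reference antibiotic for full effect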
Mtb hypoxia inh – reduces hypoxia-regulated biosensor signal in M. tuberculosis | M. tuberculosis hypoxia-regulated fluorescent reporter, fluorescence | fluorescence inhibition, % (concentration not given with the values) | actives 0.1% (n = 300,000) | AID 1159583; in the data active = fluorescence inhibition mostly above about 23%, no sharp cut-off; inactive = mostly below about 17%
PriA SSB inh – blocks PriA binding to SSB C-terminal tail | AlphaScreen SSBct-PriA binding, biotinylated peptide | inhibition, % at 33 µM | actives 0.6% (n = 430,000) | AID 1272365; in the data active = inhibition mostly above about 37%, no sharp cut-off; inactive = mostly below about 20%;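 also: plate controls were negative control peptide for no effect and reference peptide for full effect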
ugtP null kill – compounds lethal to S. aureus RN4220 ugtP deletion mutant; AID 1259309; OD600 growth, 16 h; growth inhibition, % (test concentration not listed); actives 0.54% (n = 330,000); in the data active = growth inhibition above about 68%;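 also: plate controls were untreated wells for no effect and antibiotic for full effect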
Mtb bLac sens – beta-lactam sensitization of Mtb H37Rv; M. tuberculosis H37Rv growth with meropenem, percent inhibition; inhibition, % at 25 µM; actives 0.27% (n = 330,000); AID 434955; call rule not given here;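 also: growth measured after seven days incubation then overnight dye step; 0% = bacteria only wells and 100% = bacteria with antibiotic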
The depositor's hits bear a star; i = inactive; nt = not tested or not shown. Sampled rows, rich in hits. Any-hit rate of the full collection: about 1%.

SMILES | Sa RN4220 lethal | Mtb hypoxia inh | PriA SSB inh | ugtP null kill | Mtb bLac sens
COc1ccc(Cc2n[nH]c(=S)n2NC(=O)Nc2ccc(Cl)c(Cl)c2)cc1 | 100* | 2 | -8 | 100* | 11
O=C(Nc1nc(-c2ccccn2)cs1)c1ccc(N2CCOCC2)nc1 | nt | nt | 95* | nt | nt
CCCCCCCN(C(=O)CCl)c1cccc(C)c1 | 25 | 22 | -8 | 87* | 54
O=c1c2c(-c3ccccc3)csc2ncn1/N=C\c1cccnc1 | nt | nt | -4 | nt | nt
CCCCCCCCC#Cc1nc(C)ccc1OC | 6 | 6 | -39 | 37 | nt
Cc1ccc2nc(N(CCCN(C)C)C(=O)c3ccc4c(c3)CCCC4)sc2c1 | -3 | 17 | 26 | -22 | 92
CC(C)(C)NC(=S)Nc1ccc(Nc2ccccc2)cc1 | 0 | -4 | 52* | -13 | 7
CC1(C)SC2C(NC(=O)Cc3ccccc3)C(=O)N2C1C(=O)O (stereo not given) | 100* | 4 | nt | 99* | nt
CCn1ccc(C(=O)Nc2nnc(-c3ccno3)o2)n1 | nt | nt | 28* | nt | nt
COc1ccc(Oc2c(-c3ccc(O)cc3O)n[nH]c2C)cc1 | 0 | 6 | 6 | -13 | 2
Cc1ccc(-c2nc3ccccc3nc2-c2ccccc2)cc1 | -2 | 3 | -46 | 86* | -15
Cc1ccc(-c2csc(NC(=O)c3cccc(C(=O)Nc4nc(-c5ccc(C)o5)cs4)n3)n2)o1 | nt | nt | -1 | nt | nt
CCn1c(SCCCCn2c3ccccc3c3ccccc32)nnc1-c1ccc(OC)cc1 | nt | nt | -7 | nt | nt
CCOc1ccc(N(C)S(=O)(=O)c2ccsc2-c2nc(-c3ccc(SC)cc3)no2)cc1 | nt | nt | -12 | nt | nt
NC(=O)C(=NOC(=O)c1ccco1)c1nc(-c2ccc(Br)cc2)cs1 | -3 | 3 | -16 | 93* | nt
Cc1cccc(NC(=S)NN=Cc2ccc([N+](=O)[O-])s2)c1 | nt | nt | 39* | nt | nt
CCc1nnc(NS(=O)(=O)c2ccc(NS(=O)(=O)c3ccccc3[N+](=O)[O-])cc2)s1 | -1 | 1 | -8 | 1 | 4
COC(=O)C1=C(NC(=O)c2ccccc2I)CCS1 | nt | nt | 51* | nt | nt
CCOC(=O)c1c(C)[nH]c(C)c1C(=O)COC(=O)c1ccc([N+](=O)[O-])s1 | 3 | 18 | 22 | -4 | 99
CC[n+]1c(C=C2Sc3ccccc3N2C)ccc2cccc(C)c21 | nt | nt | 44 | nt | nt
COc1ccc(O)c(C(=O)CC(=O)c2ccccc2)c1 | nt | nt | nt | nt | 73
CCOC(=O)c1[nH]c2ccccc2c1NC(=O)c1ccc2c(c1)OCO2 | 12 | 2 | 97* | 9 | 0
Cc1ccc(C)c(NC(=O)c2ccccc2O)c1 | -2 | nt | -5 | -9 | -5
CN(/N=C/c1ccc(Cl)cc1Cl)c1ncc(Cl)cc1C(F)(F)F | nt | nt | i | nt | -5
CC(Oc1ccccc1)C(=O)NC1C(=O)N2C1SC(C)(C)C2C(=O)O (stereo not given) | 100* | -4 | -9 | 100* | -4
SMILES | Sa RN4220 lethal | Mtb hypoxia inh | PriA SSB inh | ugtP null kill | Mtb bLac sens
COc1cncc(O[C@H]2CCCN(S(=O)(=O)c3cc(F)ccc3OC)C2)n1 | nt | nt | -11 | nt | nt
COc1ccc2sc(-c3ccc(N(C)C)cc3)c(C#Cc3cncn3C)c2c1 | 78 | 23 | 17 | 82* | 100
CCOc1ccc(NC(=O)CC(NCc2ccccn2)C(=O)O)cc1 (stereo not given) | -1 | 2 | 96* | 5 | -17
CCOc1ccc(C2C(C(=O)Nc3ccc(Cl)cc3)C(C)Nc3ncnn32)cc1OC (stereo not given) | nt | nt | -17 | nt | nt
CC(C)n1cnc(S(=O)(=O)N2CCC(Oc3nccnc3C#N)C2)c1 (stereo not given) | nt | nt | -12 | nt | nt
CN(C)c1ccc(CNCCC(Cc2ccccc2)c2ccco2)cc1 (stereo not given) | 1 | 12 | 57* | 9 | 55
Cc1ccc(NC(=O)c2ccccc2)c([N+](=O)[O-])c1 | nt | nt | 57* | nt | nt
CC(=NNC(=O)C(c1ccccc1)c1ccccc1)c1ccccn1 | 5 | -5 | -7 | -13 | nt
CC#CC[N+](C)(C)CCCCCCCCCCCC | 100* | 23 | -17 | 100* | nt
O=C(Nc1cccs1)N1CCCC(c2nnc(Cc3ccc(F)cc3)o2)C1 (stereo not given) | nt | nt | 1 | nt | nt
C#CC[N+](C)(C)CCCCCCCCCCCC | 99* | 15 | 2 | 99* | 19
c1ccc(CNCCC(Cc2ccccc2)c2ccco2)cc1 (stereo not given) | 0 | 1 | -2 | -3 | 4
O=C(NCC(O)c1ccoc1)c1ccc(Br)o1 (stereo not given) | nt | nt | -2 | nt | nt
Cc1ccc2oc(=O)n(CCOc3ccc(Br)cc3)c2c1 | nt | nt | 6 | nt | nt
CC12CCC(O)CC1=CCC1C2CCC2(C)C(c3ccn[nH]3)CCC12 (stereo not given) | -1 | -6 | -7 | 98* | nt
O=C(Nc1nc(-c2csc(NC(=O)c3coc4ccccc4c3=O)n2)cs1)c1cc(=O)c2ccccc2o1 | nt | nt | -17 | nt | nt
Cn1nc(CN(Cc2ccco2)C(=O)N2CCN(S(C)(=O)=O)C2=O)c2c1CCC2 | nt | nt | 84* | nt | nt
COc1ccc(OC2CCN(C(=O)c3ccc(=O)[nH]n3)C2)nn1 (stereo not given) | nt | nt | -13 | nt | nt
Cc1ccc(OCC(=O)NN=C2SCC(=O)N2Cc2ccco2)cc1 | nt | nt | -11 | nt | nt
Cc1cccc([N+](=O)[O-])c1NC(=O)CN(Cc1ccccc1)Cc1ccccc1 | 1 | 10 | 6 | 99* | 9
Nc1ccnc(-c2ccccn2)n1 | nt | nt | 151* | nt | nt
O=C(CSc1nc2ccccc2[nH]1)c1c[nH]c2ccccc12 | 5 | -1 | 65* | -1 | -2
Nc1ccc(N=Nc2ccccc2)c2ccccc12 | 3 | 4 | 26 | 7 | -6
Cc1ccc(C(=O)Nc2ccc(Br)c(C(F)(F)F)c2)cc1 | 61 | 25 | -43 | 91* | 42
Cc1nc2ccccc2c(=O)n1NC(=O)COc1ccccc1 | 2 | 9 | 1 | 0 | 4
SMILES | Sa RN4220 lethal | Mtb hypoxia inh | PriA SSB inh | ugtP null kill | Mtb bLac sens
COc1ccccc1NC(=O)CSc1nnc(-c2ccccc2)n1Cc1ccco1 | nt | nt | 55* | nt | nt
O=C(c1ccc2ccccc2c1)N1CCO[C@H](c2ccccc2)C1 | nt | nt | 7 | nt | nt
COc1ccc(-n2c(-c3ccc(F)cc3)cnc2SCC(=O)NCc2ccco2)cc1 | 4 | 3 | 49* | -7 | 2
Oc1c(C(c2ccc(Cl)cc2)N2CCCC2)cc(Cl)c2cccnc12 (stereo not given) | 100* | 3 | 22 | 100* | 98
CC(=O)N1CCC(CN2CCCC2)CC1 | nt | nt | 38* | nt | nt
Oc1cccnc1N=Cc1c(O)ccc2ccccc12 | nt | nt | 58* | nt | nt
CCCN1CCCc2cc(CCNC(=O)C(C)(C)C)ccc21 | nt | nt | 51* | nt | nt
